Out of some 1,200 compounds screened, about 870 (72%) were called active. Roughly 3% stayed inconclusive and do not appear here. So high a share suggests a set chosen from earlier hits. Not all results are given here. Potency and affinity values are given separately. Values without a mark were called inactive.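 The calls were made as follows: active = every test run fits a falling curve whose half-maximal concentration is at most twice the top valid dose; inconclusive = runs disagree, or flat 30 to 70% inhibition, or poor fit; inactive = every run inactive: flat, rising or weaker potency.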
Test: ZM109 Env clade C HIV-1 fusion inhibitors, dose response, HeLa effector, CEM target cells, luciferase, cherry-pick (AID 652058);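 also: 0% = neutral control wells and -100% = maraviroc 300 nM wells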
Details: HeLa Env/CEM cell fusion, 16-24 h; series mostly up to 35 µM; activity change, negative = inhibition: at the top concentration

Point of comparison: `Cc1cc2ncn(S(=O)(=O)N3CCCCC3)c2cc1C`, “activity change, negative = inhibition” value 1.39%. Against it:
- Cc1[nH]c2ccccc2c1/C=N\NC(=O)c1ccccc1Cl — higher, 39.8%
- O=C(NCc1cccc(F)c1)[C@@H]1[C@@H](CO)[C@@H]2Cn3c(ccc(-c4cccnc4)c3=O)[C@H]1N2CC1CC1 — lower, -17.1%
- COc1ccc(CCNC(=O)C2CCCN(Cc3nc(-c4cccc(Cl)c4)oc3C)C2)cc1OC (stereo not drawn) — lower, -35.4%
- CCCNC(=O)N1[C@H](C#N)[C@H](c2ccc(-c3cccc(OC)c3)cc2)[C@@H]1CO — higher, 127%
- N#C[C@@H]1[C@H](c2ccc(-c3ccccc3F)cc2)[C@@H](CO)N1C(=O)Cc1ccccc1 — lower, -31.2%
- S=c1nc[nH]c2c1[nH]c1ccc(Cl)cc12 — higher, 77%
- Cc1cc(C(=O)CN2C(=O)c3ccccc3S2(=O)=O)c(C)n1C(C)C — lower, -55.3%
- Cc1onc(-c2ccccc2)c1C(=O)NC(=S)NNC(=O)c1ccc(O)cc1 — higher, 41%
- Cc1onc(-c2ccccc2)c1C(=O)Nc1ccc(Br)cc1Cl — lower, -20.5%
- CO[C@@H]1CN(C)C(=O)c2cc(NS(=O)(=O)c3ccc(C)cc3)ccc2OC[C@H](C)N(C(=O)NC(C)C)C[C@@H]1C — higher, 59.6%
- CCS(=O)(=O)Nc1ccc2c(c1)C(=O)N(C)C[C@H](OC)[C@@H](C)CN(C(=O)C1CCC1)[C@H](C)CO2 — higher, 101%
- CCCC(=O)Nc1ccc2c(c1)OC[C@@H](C)N(C(=O)CN(C)C)C[C@H](C)[C@@H](OC)CN(C)C2=O — lower, -17.8%
- CO[C@@H]1CN(C)C(=O)c2ccc(NS(C)(=O)=O)cc2OC[C@@H](C)N(C(=O)C2CCCCC2)C[C@H]1C — higher, 135%
- CO[C@H]1CN(C)C(=O)c2cc(NC(=O)C3CCOCC3)ccc2OC[C@H](C)N(Cc2nccs2)C[C@H]1C — lower, -16.3%
- COc1ccc(S(=O)(=O)NC[C@@H]2CC[C@H]3[C@H](CN3Cc3cc(F)ccc3F)O2)cc1 — higher, 19.1%
- CCCC(=O)Nc1ccc2c(c1)C(=O)N(C)C[C@@H](OC)[C@@H](C)CN(Cc1nccs1)[C@@H](C)CO2 — lower, 1.12%
- CCC(=O)Nc1ccc2c(c1)C(=O)N(C)C[C@@H](OC)[C@H](C)CN(C(=O)CC)[C@@H](C)CO2 — higher, 55.8%
- Clc1ccc2c(c1)C1=C(C(c3ccncc3)O2)C(c2ccc(Br)cc2)n2ncnc2N1 (stereo not drawn) — higher, 36.6%
- CC1CCCC(C)N1CCCNC(=O)c1nn(C)c2c1CSc1ccccc1-2 (stereo not drawn) — higher, 20.6%
- CN1C(=O)C2(c3ccccc31)N(C)CC(c1ccccc1)C21SC(=S)N(Cc2ccco2)C1=O (stereo not drawn) — higher, 6.82%
- O=C(Nc1ccc(S(=O)(=O)N2CCCC2)cc1)c1ccc(CN2CCOCC2)cc1 — lower, -10.5%
- CCN(CC)c1ccc(/C=N/N2C(C)CCCC2C)c(O)c1 (stereo not drawn) — higher, 35.2%
- Nc1nonc1C(=O)NCCNCc1cc(Br)ccc1OCc1ccccc1F — lower, -2.3%
- Cn1c(SCc2nc(-c3ccc(Cl)cc3)no2)nnc1-c1cccs1 — lower, -18.2%
- Cc1ccc(COC(=O)c2cc(S(=O)(=O)N3CCCCC3)ccc2N2CCOCC2)cc1 — higher, 47%
- O=C(COC(=O)c1cc(S(=O)(=O)N2CCOCC2)ccc1O)NCc1ccc2c(c1)OCO2 — higher, 2.67%
- CCNC1CCC(Nc2ccnc3cc(Cl)ccc23)CC1 (stereo not drawn) — lower, -13.6%
- CCC(C)NS(=O)(=O)c1ccc(S(=O)(=O)N2CCCC3(CCCCC3)C2)cc1 (stereo not drawn) — lower, -47.6%
- CC(=O)Nc1ccc(NC(=O)CN(c2ccc(C34CC5CC(CC(C5)C3)C4)cc2)S(C)(=O)=O)cc1 — higher, 197%
- CC(CCc1ccco1)NC(=O)CCc1nnc2ccc(NCc3ccccc3Cl)nn12 (stereo not drawn) — higher, 147%
- CCOc1ccccc1CNc1ncnc2ccc(-c3c(C)noc3C)cc12 — lower, -26.9%
- OCC[C@@H]1C[C@@H](O)[C@H](O)[C@]2(OCc3ccccc32)O1 — lower, -30.9%
- Cc1ccc2c(c1)c1c3n2CCN(CCC#N)C3CCC1 (stereo not drawn) — higher, 72.5%
- COc1ccccc1S(=O)(=O)n1cc(Cc2ccccc2)c(N)n1 — higher, 2.38%
- COc1ccc(C(O)c2nc3ccccc3n2C)cc1OC (stereo not drawn) — lower, -23.7%
- CCCCCn1c(C(C)NC(=O)CCC)nc2ccccc21 (stereo not drawn) — lower, -31%
- CCc1nc2ccccc2c(C(=O)OCC(=O)Nc2cccc(S(=O)(=O)N3CCOCC3)c2)c1C — higher, 168%
- C=CCNc1nc2c(c(=O)n(C)c(=O)n2C)n1CCCCCC — higher, 155%
- Nc1cc2c(cc1Br)[nH]c(=O)c1ccccc12 — lower, -25.2%
- CCc1nnc(NC(=O)[C@@H](NC(=O)c2cccc(S(=O)(=O)N(CC)CC)c2)C(C)C)s1 — higher, 39.5%
- COc1ccc(N2CCN(C(=O)C3CCC(Cn4c(=S)[nH]c5ccccc5c4=O)CC3)CC2)cc1 (stereo not drawn) — lower, -44.6%
- O=C(N/N=C/c1ccc(-n2ccnc2)cc1)c1cccs1 — higher, 73.5%
- Cc1ccc2c(c1)c1c3n2CCN(CC(N)=O)C3CCC1 (stereo not drawn) — higher, 81.6%
- COc1ccc2[nH]c3c(N4CCC(O)(c5cccc(C(F)(F)F)c5)CC4)ncnc3c2c1 — lower, -82.8%
- CCOC(=O)C(C)Oc1cccc2c(=O)n(CC(=O)NCCc3ccc(OC)c(OC)c3)ccc12 (stereo not drawn) — lower, -38.6%
- CC1(C(=O)NCc2ccc3c(c2)OCO3)CCN1Cc1csc2ccccc12 (stereo not drawn) — lower, -13.3%
- COc1ccc(NS(=O)(=O)c2cccc(C(=O)NNC(=O)CNC(=O)c3ccc(C)cc3)c2)cc1 — higher, 35.8%
- COc1ccc(NS(=O)(=O)c2ccc3c(c2)OCCO3)cc1OC — lower, -10.5%
- O=C(Cc1ccc(Cl)cc1Cl)Nc1ccncc1 — lower, -15.2%
- COC(=O)c1ccc(NC(=O)c2ccc(CN3CCOCC3)cc2)cc1 — lower, -20.5%
- Nc1ccn([C@@H]2O[C@H](C(=O)NCc3ccc4c(c3)OCO4)[C@@H](O)[C@H]2O)c(=O)n1 — higher, 14.6%
- CC(C)CC#Cc1ccc2c(c1)O[C@@H](CN(C)S(=O)(=O)c1ccc(F)cc1)[C@H](C)CN([C@@H](C)CO)S2(=O)=O — lower, -29.4%
- CCN1CCN(S(=O)(=O)c2ccc(Cl)c(C(=O)Nc3ccccc3N3CCCC3)c2)CC1 — higher, 21.8%
- C[C@H]1CN([C@@H](C)CO)C(=O)c2cccc(NC(=O)C3CCCCC3)c2O[C@H]1CN(C)S(C)(=O)=O — higher, 11.4%
- C[C@@H]1CN([C@@H](C)CO)C(=O)c2cccc(NC(=O)c3cnccn3)c2O[C@H]1CN(C)Cc1ccc(Cl)c(Cl)c1 — higher, 95.2%
- CNC[C@@H]1Oc2c(N)cccc2C(=O)N([C@@H](C)CO)C[C@@H]1C — higher, 15.9%
- c1csc(-c2csc3ncnc(NCCCN4CCOCC4)c23)c1 — lower, -26.2%
- COc1ccc(-c2nnc(Nc3nc4c(OC)cccc4s3)o2)cc1 — higher, 5.13%
- Cc1ccc(-n2nnnc2-c2cnn(-c3ccc(F)cc3)c2C(F)(F)F)cc1 — higher, 4.65%
- C[C@@H]1CN([C@H](C)CO)C(=O)c2cc(NS(=O)(=O)c3ccc(F)cc3)ccc2O[C@H]1CN(C)Cc1ccc(C(F)(F)F)cc1 — lower, -41.2%
- Cc1ccc(Cn2ncc3c(N4CCN(c5ccc(C)cc5)CC4)ncnc32)cc1 — lower, -44.6%
- Cc1ccc(-n2ncc3c(N4CCN(c5ccccc5)CC4)ncnc32)c(C)c1 — higher, 181%
- COc1cccc(CNc2nc(NCc3ccccc3OC)nc3ccsc23)c1 — lower, -21.1%
- CCOc1ccc(-c2cc(CCCC(=O)Nc3cccc(OC)c3)no2)cc1 — higher, 71.3%
- Cc1cc(C(C)(C)C)oc1C(=O)N(CC(=O)NC1CCCC1)Cc1ccc(Cl)cc1 — lower, -42.4%
- CCCc1cc(C(=O)NCc2ccc(OC)cc2)no1 — higher, 28.6%
- CCN(CCn1cccn1)C(=O)CC1C(=O)NCCN1CCc1ccccc1 (stereo not drawn) — lower, -40.9%
- O=C(CC1C(=O)NCCN1Cc1cccc(F)c1)NC1CCCCC1 (stereo not drawn) — lower, -44.7%
- Cn1cc(S(=O)(=O)N2CCOCC2)cc1C(=O)Nc1cccc(Cl)c1 — lower, -25.3%
- COc1cccc(CN2CCC2(C)C(=O)Nc2cccc(Oc3ccccc3)c2)c1OC (stereo not drawn) — lower, -31.8%
- CC(=O)c1ccc([C@H]2C[C@@]34CN(C(=O)OC(C)(C)C)S(=O)(=O)[C@H]3C[C@H]2O4)cc1 — higher, 40.5%
- c1ccc(Cc2cnc(N3CCN(Cc4csc5ccccc45)CC3)nc2)cc1 — higher, 16.5%
- O=C(NNC(=O)C(c1ccccc1)c1ccccc1)c1ccccn1 — lower, -20.2%
- CC(C)(C)n1nc(Cc2cccc3ccccc23)c2c(N)ncnc21 — higher, 16.9%
- C[C@@H]1CN([C@H](C)CO)C(=O)c2cccc(NC(=O)c3ccncc3)c2O[C@@H]1CN(C)Cc1ccc(C(=O)O)cc1 — lower, -18.2%
- COc1ccccc1N1CCN(Cc2ccc(O)c3ncccc23)CC1 — higher, 41.3%
- O=C(Nc1ccc(CN2CCOCC2)cc1)c1ccc(-c2cccc(Cl)c2)o1 — higher, 117%
- Cc1cc(C)nc(/N=C(\N)Nc2ccc(CC(=O)OC(C)C)cc2)n1 — higher, 38.8%
- CCC(=O)NC(=S)Nc1cccc(Cl)c1N1CCCCC1 — higher, 43.4%
- COc1ccc([Si](C)(C)[C@H]2[C@H](CCO)O[C@@]3(C(=O)N(Cc4cccc(N5CCOC5=O)c4)c4ccccc43)[C@@H]2C)cc1 — lower, -36.4%
- O=C(Nc1cccn(Cc2c(Cl)cccc2Cl)c1=O)c1ccc(Cl)cc1 — higher, 55.6%
- O=C(NCc1ccccc1)c1ccc(C(=O)NCc2ccccc2)cc1 — lower, -58.9%

Point of comparison: `COc1ccc(-c2cn3c(C)c(C(=O)Nc4cccc(NC(C)=O)c4)sc3n2)cc1`, “activity change, negative = inhibition” value -22% [at 16 µM]. Against it:
- COc1ccc(CC(=O)Nc2cccc(S(=O)(=O)N3CCCCCC3)c2)cc1OC — higher, -2.63% [at 16 µM]
- COc1ccc(/C(C)=N/NC(=O)c2cccc(S(=O)(=O)N3CCCC3)c2)c(O)c1 — lower, -36.4% [at 16 µM]
- Fc1ccc(-n2nnnc2-c2cnc(-c3cccs3)nc2C(F)(F)F)cc1 — higher, 91% [at 16 µM]
- COc1ccc(/C=C/c2nc(S(=O)(=O)c3ccccc3)c(NCCCN(C)C)o2)cc1OC — lower, -36.4% [at 16 µM]
- Oc1ccc(C=NNc2ccccn2)c(O)c1 — higher, 23.9% [at 16 µM]
- CCn1ncc(C2=NOC(C(=O)Nc3ccc(C)cc3)C2)c1C (stereo not drawn) — higher, 6.73% [at 16 µM]
- CNC[C@H]1Oc2c(NC(=O)Nc3ccc(C(F)(F)F)cc3)cccc2C(=O)N([C@@H](C)CO)C[C@H]1C — higher, 39.4% [at 16 µM]
- C[C@H](CO)N1C[C@H](C)[C@H](CN(C)C(=O)Nc2ccccc2)Oc2c(NS(=O)(=O)c3ccc(F)cc3)cccc2C1=O — higher, 84.3% [at 16 µM]

With `Cc1cc2c3c(c1)C1(SCC(=O)N1c1ccc(F)cc1)C(=O)N3C(C)(C)CC2C` (stereo not drawn) the “activity change, negative = inhibition” value was -68.3% [at 15 µM].

Source: PubChem BioAssay AID652058 (Broad Institute, 2013)
